Screening results deposited in PubChem by National Center for Advancing Translational Sciences (NCATS).
HEK293 cAMP ctrl = counter-screen for TSHR agonists: cAMP increase in parental HEK293; parental HEK293 CNG cAMP sensor, membrane potential fluorescence; Potency, µM (doses to about 57.1 µM), for inactives: at the highest dose activation, actives largely listed as activators; 2.5% of 73,000 active; AID 938; active = well fitted activation curve with a large enough effect; inconclusive = small, poorly fitted or top-dose-only effect; inactive = no such curve, though single readings can be large or run the other way; also: % of control where 0% means no effect; nearly all actives have a fitted effect of over 55% in size
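Counterscreen for endogenous-receptor signalling: CNG-channel HEK 293 cells report cAMP rise by membrane depolarization. After 60 min dye equilibration with 100 uM RO 20-1724, compounds incubated 30 min before bottom-read fluorescence at 590 nm.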
TSHR ag = TSH receptor (human) agonism. HEK293-CNG-TSHR cells (CNG channel as cAMP sensor), membrane potential dye, cAMP. Potency, µM (top dose mostly 57.1 µM), without a hit: at the highest dose activation, usual class: activators. AID 926. 0.48% of 73,000 active. P16473; active = well fitted activation curve with a large enough effect in the main read-out, with a control signal flat, not every such curve was filed as active; inconclusive = small, poorly fitted or top-dose-only effect, or a change in a side signal; inactive = no such curve, though single readings can be large or run the other way; % of control where 0% means no effect;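 also: the control signal comes from parental cells without the receptor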
Target sequence (P16473 whole entry, looked up): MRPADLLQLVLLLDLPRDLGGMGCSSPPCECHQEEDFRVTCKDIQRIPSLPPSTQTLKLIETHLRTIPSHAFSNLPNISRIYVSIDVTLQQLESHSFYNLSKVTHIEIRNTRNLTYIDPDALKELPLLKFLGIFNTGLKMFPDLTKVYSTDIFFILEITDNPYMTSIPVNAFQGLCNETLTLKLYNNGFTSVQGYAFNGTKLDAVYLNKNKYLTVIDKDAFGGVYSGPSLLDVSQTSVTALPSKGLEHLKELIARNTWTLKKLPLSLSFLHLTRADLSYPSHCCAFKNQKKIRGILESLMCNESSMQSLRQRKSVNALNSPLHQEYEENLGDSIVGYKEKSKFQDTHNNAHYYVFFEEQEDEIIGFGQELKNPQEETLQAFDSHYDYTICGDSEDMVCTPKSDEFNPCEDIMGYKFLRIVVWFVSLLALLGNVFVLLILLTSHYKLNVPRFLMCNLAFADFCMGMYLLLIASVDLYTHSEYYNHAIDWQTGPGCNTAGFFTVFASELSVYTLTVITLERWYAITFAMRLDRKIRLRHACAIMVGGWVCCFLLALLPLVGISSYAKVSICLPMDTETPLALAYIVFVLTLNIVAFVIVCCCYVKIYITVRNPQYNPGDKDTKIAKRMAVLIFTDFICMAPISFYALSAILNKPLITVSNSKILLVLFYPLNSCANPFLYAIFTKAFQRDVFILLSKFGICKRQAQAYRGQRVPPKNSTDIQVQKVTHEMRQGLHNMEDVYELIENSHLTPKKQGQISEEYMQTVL
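cAMP rise detected as CNG-channel membrane depolarization by fluorescent dye (emission 590 nm), 30 min after compound, following 60 min dye loading containing 100 uM RO 20-1724 at room temperature. Cells: TSHR/CNG HEK 293, with parental CNG HEK 293 as control.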
An asterisk follows results filed as active; ? = inconclusive; · = no result given; [ ] = dose if it differs, or a comment. Sampled rows, rich in hits. Any-hit rate of the full collection: about 2.9%. Potency is read from the fitted curve at half-maximal effect.

SMILES | HEK293 cAMP ctrl | TSHR ag
C#CCCCO/N=C1/C[C@@H](O)[C@@H](O)[C@@H]2[C@@H]3C(=O)N(C(C)(C)C)C(=O)[C@H]3CC[C@H]12 | 2%[11.4 µM] | 4%[11.4 µM]
COc1cccc(NC(=O)c2oc3ccccc3c2NC(=O)C(C)(C)C)c1 | 1µM* | ?
O=C(NC1CCCC1)C(c1cccs1)N(Cc1ccco1)C(=O)Cn1nnc(-c2cccs2)n1 (stereo unspecified) | 20µM* | ?
CC(C)C(c1nnnn1Cc1ccc(F)cc1)N1CCN(Cc2ccc3c(c2)OCO3)CC1 (stereo unspecified) | 7% | 4%
O=C(Nc1ccc2c(c1)Cc1ccccc1-2)[C@@H]1[C@H](C(=O)O)[C@]2(Cl)C(Cl)=C(Cl)[C@@]1(Cl)C2(Cl)Cl | 4%[11.4 µM] | 1%[11.4 µM]
COCCn1nnnc1C(c1cc2cccc(C)c2[nH]c1=O)N1CCN(c2ccccc2F)CC1 (stereo unspecified) | 6% | 5%
COc1ccccc1C(CCN(Cc1cccs1)C(C)=O)c1ccco1 (stereo unspecified) | 16µM* | ?
Cc1ccc(-c2nnn(CC(=O)N(Cc3cccs3)C(C(=O)NC3CCCC3)c3ccco3)n2)o1 (stereo unspecified) | 13µM* | ?
CC(=O)OC[C@@H]1O[C@@H](O/N=C2/C[C@@H](O)[C@@H](O)[C@@H]3[C@@H]4C(=O)N(C5CCCCC5)C(=O)[C@H]4CC[C@H]23)[C@H](OC(C)=O)[C@H](OC(C)=O)[C@@H]1OC(C)=O | -1%[11.4 µM] | -14%[11.4 µM]
COC(=O)C1=C(C)N(Cc2ccccc2)[C@]23O[C@](C(=O)OC)(C(=O)N2C1c1ccccc1)C(c1ccccc1)C3C(=O)c1ccccc1 (stereo partly specified) | 5%[11.4 µM] | 4%[11.4 µM]
Nc1ncn([C@H]2O[C@@H](CO)[C@@H](O)[C@@H]2O)c(=O)n1 | 2%[25.6 µM] | 34%[25.6 µM]
Cc1ccc(-n2nnc3c(=O)n(Cc4cccc(C)c4)cnc32)cc1 | 12% | ·
O=C(c1ccco1)N1CCC2(CC1)CN(c1cccc(-c3ccccc3)c1)C2 | 21% | 2%
Cc1nc(N2CCOCC2)c2cc(-c3ccccc3)sc2n1 | 25µM* | ?
COc1ccc(CCCO[C@@H](Cn2ccnc2)c2ccc(OC)cc2)cc1 | 32µM* | ?
O=C(Oc1ccccc1)N1CCC2(CC1)CCN(c1ccccn1)CC2 | 13µM* | ?
Cc1cccc(OCCCCCn2ccnc2)c1C | 32µM* | ?
Cc1noc(/C=C/c2ccco2)c1S(=O)(=O)N1CCC(C(=O)N2CCc3ccccc3C2)CC1 | 6% | 7%
Cc1ccc(OCc2nc(C#N)c(N3CCN(Cc4ccccc4)CC3)o2)cc1 | 2µM* | ?
Cc1ccc(OCC(=O)Nc2ccc(-c3nc4ncccc4o3)cc2)c(C)c1 | 29% | 16µM*
CCCc1cc(=O)oc2cc(C)c3c(C)coc3c12 | 14% | 27%
N[C@@H](Cc1ccnnc1)C(=O)O | 9%[11.4 µM] | 2%[11.4 µM]
O=C(Cn1c(NCCO)nc2ccccc21)c1ccco1 | 7% | -12%
Cc1ccc(C)n1-n1cnc2sc(-c3ccccc3)cc2c1=O | 16% | ·
Cc1ccc(-n2nnc3c(=O)n(Cc4cc(C)ccc4C)cnc32)cc1 | 20µM* | ?
SMILES | HEK293 cAMP ctrl | TSHR ag
CC(C)=CCC/C(C)=C/CO/N=C1/C[C@@H](O)[C@@H](O)[C@@H]2[C@H]3C(=O)N(c4ccc(F)cc4F)C(=O)[C@@H]3CC[C@@H]12 | -21%[11.4 µM] | -11%[11.4 µM]
Cc1cccc(OCCSc2cc(C)nc(N)n2)c1 | 32µM* | ?
CC(=O)C(Sc1nc(N2CCOCC2)nc(N2CCOCC2)n1)C(=O)Nc1ccccc1 (stereo unspecified) | 11% | 2%
CCN(CC)CCNC(=O)c1ccc(Cc2nc3ccccc3[nH]2)cc1 | -18% | 16%
CCCn1c(C)nc2c(NCC3CCCN3CC)nc(C)nc21 (stereo unspecified) | 84% | 1%
CN(Cc1cccc2ccccc12)Cc1cccc2ccccc12 | 17%[11.4 µM] | 12%[11.4 µM]
CCn1c(-c2ccco2)nc2ccccc21 | 14% | 4%
CCC(C)(C)NC(=O)C(c1ccccc1F)N(Cc1ccco1)C(=O)Cn1nnc2ccccc21 (stereo unspecified) | 16µM* | ?
N#Cc1nc(-c2ccc(OCc3ccc(Cl)cc3)cc2)oc1N1CCOCC1 | 24% | 8%
CCN(C(=O)c1ccnc(C(C)(C)C)c1)c1ccccc1 | 21% | 16%
Cc1ccc2[nH]c(=O)c(CN(Cc3nnnn3Cc3ccccc3)C3CCCC3)cc2c1 | -8% | 20%
COc1ccc(-c2noc(CCCc3ccccc3)n2)cc1OC | 25% | 27%
O=C(Nc1ccccc1C(=O)NC(Cc1c[nH]c2ccccc12)C(=O)O)c1ccco1 (stereo unspecified) | 13% | 0%
Cc1nc2scc(-c3cccs3)c2c(=O)n1-n1cccc1 | 32µM* | ?
CCC(C)(C(=O)NC1CCCCC1)N(Cc1ccco1)C(=O)c1cnccn1 (stereo unspecified) | 3.2µM* | ?
Cc1cc(C)c(C(=O)CSc2nnc(-c3ccccc3Br)o2)cc1C | 16µM* | ?
COC(=O)[C@@H]1C[C@H]1[C@@H](NC(=O)c1ccccc1)c1ccccc1 | 25µM* | ?
COC(=O)[C@@]1(Cc2ccc(F)cc2)[C@H]2c3cc(C(=O)N4CCCC4)n(CCO)c3C[C@H]2CN1C(=O)c1ccccc1 | 20% | 13%
CN(C)S(=O)(=O)c1cccc(C(=O)NCc2ccco2)c1 | 14% | 3%
CCc1cccc2nc3c(c([Si](CC)(CC)CC)c12)Cn1c-3cccc1=O | 25µM* | ?
CCC(C)(C(=O)NC1CCCC1)N(Cc1cccs1)C(C)=O (stereo unspecified) | 16% | 9%
O=C(NC1CCCCC1)C(c1ccccc1)N(Cc1ccco1)C(=O)Cn1cnc2ccccc21 (stereo unspecified) | 20µM* | ?
